Tau fil binding = tau filament binding; recombinant tau filaments, thioflavin S fluorescence, 15 h; filaments grown with octadecylsulfate alongside compound; P10636; AID 596; Potency, µM (titrated, usually from 57.1 µM), inactives show top-dose activity change, negative = inhibition; actives 2% (n = 71,000);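 note: % is set by controls: 0 for no effect and ±100 for the full control effect; actives lower thioflavin S fluorescence by blocking filaments or displacing dye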
Target sequence (P10636 whole entry, looked up): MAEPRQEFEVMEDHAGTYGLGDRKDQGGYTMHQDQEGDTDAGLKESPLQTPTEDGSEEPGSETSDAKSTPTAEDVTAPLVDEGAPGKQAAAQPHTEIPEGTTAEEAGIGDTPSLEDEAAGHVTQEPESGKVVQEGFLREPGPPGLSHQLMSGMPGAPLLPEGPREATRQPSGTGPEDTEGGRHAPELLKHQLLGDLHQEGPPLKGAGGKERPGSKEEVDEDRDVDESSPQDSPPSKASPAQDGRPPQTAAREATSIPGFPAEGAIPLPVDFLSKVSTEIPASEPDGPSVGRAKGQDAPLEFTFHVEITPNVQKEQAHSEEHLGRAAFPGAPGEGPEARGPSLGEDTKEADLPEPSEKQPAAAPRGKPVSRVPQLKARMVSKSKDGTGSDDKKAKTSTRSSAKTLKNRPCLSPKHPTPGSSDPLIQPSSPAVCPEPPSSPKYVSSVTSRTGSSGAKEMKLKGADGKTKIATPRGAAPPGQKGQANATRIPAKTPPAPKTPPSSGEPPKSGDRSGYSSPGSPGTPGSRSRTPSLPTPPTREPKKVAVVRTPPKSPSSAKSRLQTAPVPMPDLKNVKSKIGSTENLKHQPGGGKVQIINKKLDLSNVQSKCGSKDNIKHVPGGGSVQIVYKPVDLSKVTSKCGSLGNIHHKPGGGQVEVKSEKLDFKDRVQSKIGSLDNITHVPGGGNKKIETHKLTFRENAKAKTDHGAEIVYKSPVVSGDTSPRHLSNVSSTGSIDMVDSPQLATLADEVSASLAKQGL
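Tau 2 uM in ThS buffer dispensed; compound added; 60 uM ODS added (finals 1 uM tau, 30 uM ODS); 15 h 37 C; fluor ex450/em510.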
15-hLO inh = blocks human 15-lipoxygenase activity; purified 15hLO-1, xylenol orange hydroperoxide absorbance; Potency, µM (top dose mostly 57.1 µM), for inactives: at the highest dose activity change, negative = inhibition, most hits filed as inhibitors; actives 1.4% (n = 74,000); note: % is set by controls: 0 for no effect and ±100 for the full control effect; nearly all actives have a fitted effect of over 55% in size
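Purified human 15hLO-1 (40 nM) in 25 mM Hepes pH 7.5, 0.01% Triton X-100, preincubated 15 min RT with compound, then 50 uM arachidonic acid for 6 min. Hydroperoxide read by ferrous/xylenol orange, 30 min; 573/405 nm absorbance ratio gave progress.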
Hsp90 Hop PPI = changes Hsp90-Hop TPR2A binding signal, up or down. AlphaScreen TPR2A-His6 binding biotin-Hsp90 C-terminal peptide. Potency, µM (highest dose often 57 µM), without a hit: at the highest dose activity change, negative = inhibition. actives 0.44% (n = 71,000); active = well fitted curve in either direction with a large enough effect; inconclusive = small, poorly fitted or top-dose-only effect, or another doubt; note: % is set by controls: 0 for no effect and ±100 for the full control effect
CRE Fsk mod = modulators of forskolin-stimulated CRE signaling in CHO cells; CHO CRE-bla reporter (cAMP response element driving beta-lactamase), forskolin EC10, beta-lactamase ratio; Potency, µM (doses to about 38.2 µM), inactives show top-dose activity change, negative = inhibition, usual class: activators; actives 2.5% (n = 71,000); AID 662; active = well fitted activation curve with a large enough effect in the signal ratio, with a control signal flat, not every such curve was filed as active; inconclusive = small, poorly fitted or top-dose-only effect, or effect the other way, or a change in a side signal; the % refers to the signal ratio; note: % of control where 0% means no effect
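Modulation of forskolin signalling: compounds in titration series added with EC10 NKH 477 to CHO cells carrying a CRE-driven beta-lactamase reporter, 3 h, 37C. CCF4 FRET ratio (460/530 nm, ex 405 nm) gives %activity and AC50.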
IkB sig inh = IkB pathway inhibition in ABC-DLBCL cells; ABC-DLBCL IkBa-CBG/CBR dual luciferase ratio, 4 h; response scale: scaled: untreated 0%, proteasome inhibitor 100%; Potency, µM (series often up to 57.1 µM), inactives show top-dose IkBa stabilization activation; actives 0.04% (n = 110,000); AID 445; active = well fitted curve in the direction sought with a large enough effect in the signal ratio, not every such curve was filed as active; inconclusive = small, poorly fitted or top-dose-only effect, or a change in a side signal; the % refers to the signal ratio;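 note: the direction sought is a rising ratio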
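Luminescence ratio of IκBα-fused green versus native red beetle luciferase in OCI-Ly3 cells, 4 h post-doxycycline with compound; red signal alone, scaled from basal (0%) to zero light (-100%), flagged nonspecific or cytotoxic effects.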
* = called active by the depositor; [ ] = another dose, or the depositor's remark. A selection: hits, their analogues and other compounds. The true share with any hit is near 3.6%. Unless noted, calls come from the whole dose curve; as a rule, active = well fitted curve in the direction sought with a large enough effect; inconclusive = small, poorly fitted or top-dose-only effect, or another doubt; inactive = no such curve, though single readings can be large; an effect the other way counts as inactive or inconclusive. Potency is the fitted concentration of half-maximal effect.

CCn1c(=O)c2[nH]c(-c3ccccc3)nc2n(CC)c1=O was read as Tau fil binding 1.2%, 15-hLO inh 8.0%, Hsp90 Hop PPI -1.5%, CRE Fsk mod inconclusive and IkB sig inh 5.3%.
Cc1cccn2c(=O)c3cc(C(=O)NC4CCCC4)c(=N)n(C4CCCC4)c3nc12 was read as Tau fil binding 0.398µM*, 15-hLO inh -24.4%, Hsp90 Hop PPI 3.6%, CRE Fsk mod inconclusive and IkB sig inh 1.1%.
Screening COc1cccc(NS(=O)(=O)c2cc3c4c(c2)C(C)C(=O)N4CCC3)c1 (stereo unspecified) returned IkB sig inh -0.8%.
For O=C(c1cc2nc(-c3ccco3)cc(C(F)(F)F)n2n1)N1CCCc2ccccc21 the results were Tau fil binding -23.9%, 15-hLO inh 0.8%, Hsp90 Hop PPI -3.6%, CRE Fsk mod -4.9% and IkB sig inh -1.2%.
Screening O=C(O)[C@@H](O)[C@@H](O)[C@@H](O[C@H]1O[C@@H](CO)[C@@H](O)[C@@H](O)[C@@H]1O)[C@@H](O)CO returned Tau fil binding 0.6%[25.6 µM], 15-hLO inh 14.3%[25.6 µM], Hsp90 Hop PPI -6.3%[26 µM], CRE Fsk mod -4.3%[17.1 µM] and IkB sig inh 0.7%[25.6 µM].
Screening O=C(NC1CCN(Cc2ccccc2)CC1)C1CCCN(S(=O)(=O)c2cccc3nonc23)C1 (stereo unspecified) returned Tau fil binding 15.8µM*, 15-hLO inh -20.4%, Hsp90 Hop PPI -5.1%, CRE Fsk mod 4.4% and IkB sig inh -0.8%.
`CC1=C(C(=O)Nc2ccccc2)C(c2ccc(C)o2)n2c(s/c(=C\c3ccco3)c2=O)=N1` (stereo unspecified) gave Tau fil binding 2.51µM*, 15-hLO inh -29.4%, Hsp90 Hop PPI -16.7%, CRE Fsk mod inconclusive and IkB sig inh inconclusive.
CN1CCN(C(=O)c2cc3nc(-c4ccccc4)cc(C(F)(F)F)n3n2)CC1 was read as Tau fil binding 25.1µM*, 15-hLO inh 0.3%, Hsp90 Hop PPI -1.1%, CRE Fsk mod 17.3% and IkB sig inh -0.6%.
`COc1ccc(OC)c2c(=S)c3ccccc3[nH]c12` gave Tau fil binding 12.6µM*, 15-hLO inh 10µM*, Hsp90 Hop PPI -16.1%, CRE Fsk mod 20µM* and IkB sig inh inconclusive.
CCOC(=O)c1c(NC(=O)c2cccs2)sc2c1CCC2 was read as Tau fil binding 243.0%, 15-hLO inh 8.1%, Hsp90 Hop PPI 7.0%, CRE Fsk mod 3.16µM* and IkB sig inh -0.9%.
Cc1cc(C)c2c(=O)[nH]c(SCC(=O)Nc3ccccc3)nc2n1 was read as Tau fil binding -1.3%, 15-hLO inh 2.9%, Hsp90 Hop PPI 2.3%, CRE Fsk mod 5.01µM* and IkB sig inh 8.2%.
COC(=O)c1[nH]c2ccc(C)cc2c1NC(=O)Nc1ccccc1OC was read as Tau fil binding inactive, 15-hLO inh 25.1µM*, Hsp90 Hop PPI 0.1%, CRE Fsk mod -3.7% and IkB sig inh 36.9%.
Screening Cc1cc(C)c2c(=O)cc(C(=O)NCCc3ccc(S(N)(=O)=O)cc3)oc2c1 returned IkB sig inh 1.4%.
`COc1cccc(-c2nn(C)c3sc(C(=O)NCc4ccccn4)cc23)c1` gave Tau fil binding 23.0%, 15-hLO inh -8.3%, Hsp90 Hop PPI inconclusive, CRE Fsk mod 7.94µM* and IkB sig inh inconclusive.
`COc1ccc(C(=O)Nc2cccc3c2C(=O)NC3=O)cc1S(=O)(=O)N1CCOCC1` gave Tau fil binding 34.4%, 15-hLO inh -0.7%, Hsp90 Hop PPI -3.8%, CRE Fsk mod 2.51µM* and IkB sig inh 0.5%.
`O=c1c(-c2ccccc2)coc2cc(O)cc(O)c12` gave 15-hLO inh 3.16µM*.
CCC(=O)Nc1ccc2nc(C)n(CC(=O)Nc3ccccc3)c(=O)c2c1 was read as Tau fil binding 12.6µM*, 15-hLO inh 2.4%, Hsp90 Hop PPI -2.8%, CRE Fsk mod -1.7% and IkB sig inh 1.5%.
For Cc1csc(NC(=O)c2ccoc2C)n1 the results were Tau fil binding -13.9%, 15-hLO inh -8.8%, Hsp90 Hop PPI -5.5%, CRE Fsk mod 2.0% and IkB sig inh inconclusive.
`CCNc1ncc2nc(C)c(=O)n(Cc3cccs3)c2n1` gave Tau fil binding 3.0%, 15-hLO inh 2.0%, Hsp90 Hop PPI -5.9%, CRE Fsk mod 10µM* and IkB sig inh -0.5%[11.4 µM].
Screening N#C/C(=C/c1ccccc1Cl)c1nc(-c2cc3ccccc3oc2=O)cs1 returned IkB sig inh 3.5%.
`O=C1c2cc([N+](=O)[O-])ccc2-c2ccc3c4ccc5c6c(ccc(c7ccc1c2c73)c64)C(=O)c1cc([N+](=O)[O-])ccc1-5` gave Tau fil binding 1.58µM*, 15-hLO inh -16.7%[11.4 µM], Hsp90 Hop PPI inconclusive, CRE Fsk mod -2.6%[7.6 µM] and IkB sig inh 0.2%[11.4 µM].
`CCOc1ccccc1OCc1nn2c(COc3ccccc3)nnc2s1` gave Tau fil binding 20.8%, 15-hLO inh 3.16µM*, Hsp90 Hop PPI 2.9%, CRE Fsk mod inconclusive and IkB sig inh 0.4%.
For O=c1c(-c2cccc(F)c2)nc2cncnc2n1Cc1ccccc1 the results were Tau fil binding 20µM*, 15-hLO inh -16.1%, Hsp90 Hop PPI -13.3%, CRE Fsk mod inconclusive and IkB sig inh 0.3%[11.4 µM].
c1ccc(OCc2nc(-c3ccccc3)no2)cc1 was read as Tau fil binding -2.3%, 15-hLO inh -0.4%, Hsp90 Hop PPI inconclusive, CRE Fsk mod -0.1% and IkB sig inh inconclusive.
Screening O=c1c(-c2ccccc2)nc2cncnc2n1Cc1ccccc1 returned Tau fil binding 20µM*, 15-hLO inh -2.5%, Hsp90 Hop PPI 2.7%, CRE Fsk mod inconclusive and IkB sig inh -0.7%[11.4 µM].
Screening CCOc1ccc(CNC(=O)C(C)n2ncn3cccc3c2=O)cc1 (stereo unspecified) returned IkB sig inh -0.7%.
`CC(=O)c1cccc(NC(=O)c2ccc3c(c2)N(Cc2ccc(C)cc2)CCS3)c1` gave IkB sig inh -0.2%.
`O=C(COc1ncnc2ccc(Br)cc12)Nc1ccc(N2CCOCC2)cc1` gave Tau fil binding -15.5%, 15-hLO inh -10.0%, Hsp90 Hop PPI -7.7%, CRE Fsk mod -3.5% and IkB sig inh 4.6%.
Screening O=C(c1cc2nc(-c3ccccc3)cc(C(F)(F)F)n2n1)N1CCCC1 returned Tau fil binding -8.7%, 15-hLO inh 2.4%, Hsp90 Hop PPI 0.4%, CRE Fsk mod inconclusive and IkB sig inh -0.3%.
Screening Cc1ccc(N(C)C(=O)Cn2nc(Cc3ccncc3)c3ccccc3c2=O)cc1C returned IkB sig inh 0.7%.
Screening O=c1c(-c2ccc3c(c2)OCCO3)coc2cc(O)cc(O)c12 returned Tau fil binding -7.9%, 15-hLO inh 15.8µM*, Hsp90 Hop PPI -10.3%, CRE Fsk mod 1.8% and IkB sig inh inconclusive.
COc1cc(C(=O)NCc2cn3cccc(C)c3n2)cc(OC)c1OC was read as Tau fil binding 6.0%, 15-hLO inh 1.4%, Hsp90 Hop PPI 0.0%, CRE Fsk mod 12.6µM* and IkB sig inh 5.2%.
